# The list is not random: actives were taken first. Their share in the collection is about 2.1%.
# D2 antagonist: D2 dopamine receptor (human) antagonism. P14416. HEK293 TREx D2 cells, calcium flux, dopamine EC80. AID 485344. inhibition, % at 10 µM. actives 2% (n = 340,000); in the data active = inhibition above about 30%; inactive = below that, where a call was filed; also: 0% is about no effect
# Target sequence (P14416 whole entry, looked up): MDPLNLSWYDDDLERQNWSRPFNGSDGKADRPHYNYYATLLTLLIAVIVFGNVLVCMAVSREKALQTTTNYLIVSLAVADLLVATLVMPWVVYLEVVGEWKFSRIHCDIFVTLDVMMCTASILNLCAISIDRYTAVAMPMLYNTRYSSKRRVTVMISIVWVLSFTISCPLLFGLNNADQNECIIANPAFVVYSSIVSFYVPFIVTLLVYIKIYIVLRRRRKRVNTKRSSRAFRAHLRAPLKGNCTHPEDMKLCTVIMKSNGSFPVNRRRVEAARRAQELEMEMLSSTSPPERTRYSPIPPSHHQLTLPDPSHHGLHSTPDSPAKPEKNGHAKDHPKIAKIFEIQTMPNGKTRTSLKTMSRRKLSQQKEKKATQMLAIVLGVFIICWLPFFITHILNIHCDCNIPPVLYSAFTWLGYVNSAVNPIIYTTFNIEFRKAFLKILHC
#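 Tetracycline-induced HEK293 T-REx cells expressing D2 force-coupled to calcium signalling were dye-loaded, exposed to compound for 180 s, then challenged with an EC80 of dopamine; calcium flux was followed kinetically for a further 180 s.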
# D2 PAM-1: positive allosteric modulators of human D2 dopamine receptor; DiscoveRx D2 beta-arrestin cells, luminescence, 90 min; 100% = 57 uM dopamine signal; actives 0.23% (n = 360,000); AID 624464; potentiation, % (no concentration beside the values); in the data active = potentiation above about 50%; inconclusive = mostly about 30% to 49%
#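 PathHunter beta-arrestin assay in DiscoveRx D2 cells. Compounds were added with an EC20 of dopamine (50 nM final) for 90 min at 37 deg C. Luminescence was read 1 h after detection reagent, with 57 uM dopamine as the EC100 control.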
# D2 ag-1: D2 dopamine receptor (human) agonism; AID 485358; activation, % at 2 µM; P14416; actives 0.53% (n = 340,000); HEK293 T-REx D2 cells, calcium flux agonist mode;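 active = activation over 3 SD above normal in the single-dose calcium agonist read, cut at about 30% in these data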; also: 0% is about no effect
#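 Agonism is scored from calcium flux in a force-coupled, inducible HEK293 cell line expressing D2, read kinetically for 180 s after compound addition against dopamine controls.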
# D2 PAM-2: positive allosteric modulators of human D2 dopamine receptor; P14416; HEK293 T-REx D2, calcium flux, EC20 dopamine potentiation; potentiation, % at 10 µM; actives 0.34% (n = 340,000);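 active = potentiation over 3 SD above the plate norm, cut at about 30% in these data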; also: 0% is about no effect
#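 Potentiation of an EC20 dopamine calcium response is measured in a force-coupled, tetracycline-inducible Hek293 Trex D2 line. Compound-only kinetic reads over 180 s flag agonists before dopamine addition.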
# LDHA inh: blocks human lactate dehydrogenase A | P00338 | purified LDHA, NADH/diaphorase-resazurin fluorescence; stronger effect = lower value | activity change, % (values are at about 110 or 230 µM) | actives 0.15% (n = 480,000) | AID 1347041; in the data active = activity change below about -30%; inconclusive = mostly about -25% to -30%;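 also: plate controls were DMSO wells for no effect and wells without enzyme for full effect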
#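 Resorufin fluorescence (ex540/em590), read at 0 and 20 min after diaphorase/resazurin addition, reports the NADH left after a 5 min room-temperature reaction of 2 nM human LDH5 with 0.06 mM NADH and 0.2 mM pyruvate.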
# D2 ag-2: human D2 receptor agonism in beta-arrestin assay. P14416. DiscoveRx PathHunter D2 beta-arrestin, luminescence, 90 min; 100% = 57 uM dopamine signal. activation, % (concentration not given with the values). actives 0.084% (n = 360,000); in the data active = activation above about 40%; inconclusive = between about 15% and that limit
#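 Agonist mode: compounds alone added to overnight-plated D2 PathHunter cells for 90 min at 37 C, with 57 uM final dopamine (EC100) defining full response. Beta-arrestin recruitment detected by chemiluminescent reagent, read after 1 h at ambient temperature.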
# Active calls of the source: *; ? = inconclusive; . = no result given.
SMILES,D2 antagonist,D2 PAM-1,D2 ag-1,D2 PAM-2,LDHA inh,D2 ag-2
Cc1ccc(C(=O)Nc2ccc(C(F)(F)F)n(C)c2=O)cc1,7.0,-2.1,0.1,31.7*,-2.2,-5.6
CCn1c(Cn2nnc(-c3ccccc3C)n2)nc2cc(S(=O)(=O)N3CCOCC3)ccc21,.,.,.,.,-5.1,.
COc1ccc([N+](=O)[O-])cc1NC(=O)C(C)c1ccccc1 (stereo not given),32.2*,5.2,0.4,-2.7,0.0,-0.5
COc1ccc2c(c1)-c1nc(/N=C/c3ccc(O)cc3)sc1CC2,44.9*,-15.1,-0.9,-5.6,6.2,2.9
COc1ccc(-c2noc(CCC(=O)NCCCN3CCC(C)CC3)n2)cc1,0.3,-14.6,3.6,-4.4,-1.5,-2.0
CCC(Oc1cccc(Cl)c1)C(=O)O (stereo not given),.,.,.,.,3.2,.
CC1=C(C(=O)Nc2ccccc2)C2(CCCCC2)C(C(N)=O)C(=S)N1 (stereo not given),7.2,-6.9,1.8,4.8,-0.7,-4.4
O=C(O)CNCC1COc2ccccc2O1 (stereo not given),-21.5,5.8,0.4,-6.9,-6.2,-3.0
CC(C)c1cccc(C(C)C)c1NC(=O)C1CC=CCC1 (stereo not given),.,.,.,.,-31.8*,.
Cc1ccc(C2CCN(C(=S)Nc3cccc(C)c3)C2)cc1 (stereo not given),8.3,-12.3,-0.7,75.4*,-5.2,-2.7
c1ccc2c(c1)CCN(CCCNc1nc3ccccc3n3cnnc13)C2,69.9*,-9.8,0.0,-26.4,-1.4,-7.3
CC(C)NCCOCCOc1ccc(Cl)cc1Br,66.9*,-36.1,0.1,-28.8,-11.4,-3.1
COc1ccc(Cn2c3nc4ccccc4nc3c3c(=O)n(Cc4ccco4)c(C)nc32)cc1,33.4*,.,1.1,-3.7,.,.
CC(c1cccc(Cl)c1)N(C)CCS(=O)(=O)CCC(N)=O (stereo not given),.,.,.,.,-3.3,.
CCNc1nc(NCC)nc(N/N=C/c2ccc(N(C)C)cc2)n1,-21.6,-9.0,0.5,-2.3,-3.8,-1.2
Cn1c2ccc(F)cc2c2nnc(SCCN3CCOCC3)nc21,35.3*,-12.9,-0.1,3.4,-1.1,-2.7
Cc1ccc(/C=C2\CCC3=C2OC(N)=C(C#N)C3c2ccc(C)cc2)cc1 (stereo not given),-35.3,7.2,72.3*,-5.0,7.5,-3.3
O=C(CCN1C(=O)/C(=C\c2cccs2)SC1=S)Nc1ccc(C(=O)O)cc1,8.1,-4.4,1.1,7.5,-1.6,-1.3
CC(C)[C@H](Nc1ccc(S(=O)(=O)N2CCOCC2)cc1[N+](=O)[O-])C(=O)OCC(N)=O,-0.3,-1.1,-0.2,-1.2,-8.8,0.8
COc1ccc(CC(=O)Nc2cccc(-c3nnc(-c4ccccc4)o3)c2)cc1OC,5.8,54.3*,0.0,18.3,-5.0,13.5
Cc1ccccc1-n1cc(CNCc2c(C(=O)N(C)C)nc3ccc(Cl)cn23)cn1,1.1,-25.3,0.1,-1.4,2.2,-4.8
CN(C)CCC1Sc2ccccc2Oc2ccccc21 (stereo not given),-2.1,-29.9,-0.7,-5.8,-14.6,-2.1
CC(=O)Nc1cccc(C(=O)/C=C/c2ccc(/C=C/C(=O)c3cccc(NC(C)=O)c3)cc2)c1,0.0,.,0.7,-4.1,.,.
O=C(Nc1ccc(Cl)c(C(F)(F)F)c1)N1CCCC(O)C1 (stereo not given),30.4*,-26.0,0.5,3.9,-11.0,-0.5
CCCNC(=O)C(C)OC(=O)c1cc2ccc(OC)cc2nc1C (stereo not given),.,.,.,.,8.5,.
SMILES,D2 antagonist,D2 PAM-1,D2 ag-1,D2 PAM-2,LDHA inh,D2 ag-2
COC(=O)c1cc(NC(=O)c2cccc3ccccc23)cc(C(=O)OC)c1,.,.,.,.,17.2,.
CCOC(=O)c1[nH]c(C)c(C(=O)OCc2ccc(C(N)=O)cc2)c1C,.,.,.,.,4.2,.
COc1cc(/C=C(\C#N)C(=O)Nc2ccccc2C(=O)O)cc(Cl)c1OC,-0.3,-11.5,-0.6,40.2*,-7.3,-6.0
C=CCc1ccc(OCCOCCOc2ccc(C)cc2[N+](=O)[O-])c(OC)c1,-20.5,-15.0,0.1,13.4,-1.0,-2.5
Clc1ccc(-c2nnc(SCc3nc(-c4ccccc4)no3)o2)cc1,40.6*,-3.1,0.3,-7.6,0.1,-4.8
CCONC(=O)c1ccc(C(=O)NOCC)cc1,.,.,.,.,-3.4,.

# Compound activity as filed in PubChem BioAssay.
